# PubChem BioAssay AID2553 (Johns Hopkins Ion Channel Center, 2010)
# About 3,300 (1.1%) of roughly 310,000 compounds were called active.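 How the source made its calls: active means B-score under library mean minus 3 SD, initial fluorescence not abnormally high, positive integrated signal ratio; inactive means the rest.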 Only a selection was taken, and actives are over-represented in it overall.
# Target: Short transient receptor potential channel 6 (Mus musculus) (UniProt Q61143)
# Assay: mouse TRPC6 channel inhibitors, primary screen, cell-based, HEK293, membrane potential dye (AID 2553);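 on B-score: B-score derived from integrated fluorescence ratio over the kinetic read; more negative B-score means stronger inhibition of depolarization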
# Conditions: ACh-evoked depolarization, at 10 µM; hits give low values
# Short transient receptor potential channel 6 (Mus musculus), sequence (Q61143 whole entry, looked up): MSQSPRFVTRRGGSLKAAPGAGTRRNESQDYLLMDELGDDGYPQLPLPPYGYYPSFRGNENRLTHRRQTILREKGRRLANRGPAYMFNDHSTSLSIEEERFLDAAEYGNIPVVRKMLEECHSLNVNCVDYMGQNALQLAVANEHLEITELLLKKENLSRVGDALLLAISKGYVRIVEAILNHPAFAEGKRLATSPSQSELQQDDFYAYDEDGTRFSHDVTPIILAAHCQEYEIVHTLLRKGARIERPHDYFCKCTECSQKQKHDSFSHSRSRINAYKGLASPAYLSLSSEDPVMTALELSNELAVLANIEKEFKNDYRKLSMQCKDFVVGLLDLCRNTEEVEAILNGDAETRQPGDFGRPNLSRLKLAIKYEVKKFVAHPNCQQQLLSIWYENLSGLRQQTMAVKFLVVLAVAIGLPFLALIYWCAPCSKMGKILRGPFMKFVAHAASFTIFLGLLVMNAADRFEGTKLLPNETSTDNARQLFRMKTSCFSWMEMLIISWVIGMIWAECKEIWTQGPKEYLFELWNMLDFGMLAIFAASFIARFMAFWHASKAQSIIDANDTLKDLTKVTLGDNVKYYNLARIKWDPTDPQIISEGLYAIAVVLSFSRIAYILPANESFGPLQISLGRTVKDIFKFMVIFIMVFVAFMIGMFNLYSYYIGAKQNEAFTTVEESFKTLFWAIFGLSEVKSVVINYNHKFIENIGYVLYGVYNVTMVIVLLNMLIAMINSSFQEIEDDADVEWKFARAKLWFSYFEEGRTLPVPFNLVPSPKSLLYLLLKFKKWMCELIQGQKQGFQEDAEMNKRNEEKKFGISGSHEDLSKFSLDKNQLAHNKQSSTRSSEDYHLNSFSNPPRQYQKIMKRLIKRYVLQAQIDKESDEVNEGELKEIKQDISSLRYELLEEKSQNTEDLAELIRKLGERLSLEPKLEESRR
row,Structure (SMILES),B-score
1,Cc1ccc(NC2CCCN(C(=O)CCc3cn[nH]c3)C2)cc1C (stereo unspecified),inactive
2,COCC1CCN(C(=O)C2CCC(=O)N(Cc3cccc(C(F)(F)F)c3)C2)CC1 (stereo unspecified),inactive
3,CCN(CC)C(=O)CSc1ncnc2c1cnn2-c1ccccc1,inactive
4,CCCCCCCCCCOC(=O)C[N+](C)(C)CC1CCCCC1O (stereo unspecified),-9.01 (active)
5,COC(=O)c1ccccc1NC(=O)C1(S(=O)(=O)c2ccc(Cl)cc2)CC1,inactive
6,CC(=O)NS(=O)(=O)c1ccc2c(c1)Cc1cc(S(=O)(=O)NC(C)=O)ccc1-2,inactive
7,O=S(=O)(Nc1ccccc1Br)c1cccs1,inactive
8,COc1ccccc1N(CC(=O)N/N=C(\C)c1ccccc1O)S(=O)(=O)c1ccc(C)cc1,inactive
9,O=C(O)c1ccc(NC(=O)c2ccc(COc3ccc(Cl)cc3)o2)cc1,-5.87 (active)
10,CCOC(=O)N1CCC(N2Cc3cccc(C(=O)Nc4ccc(S(=O)(=O)N(CC)CC)cc4)c3C2=O)CC1,inactive
11,COc1ccc2[nH]cc(CCN3C(=O)c4ccc(C(=O)O)cc4C3=O)c2c1,inactive
12,CCOc1ccccc1-c1cc(C(=O)N/N=C(\C)c2cccnc2)c2ccccc2n1,inactive
13,CCOC(=O)N1CCN(C(=O)COc2ccc(Br)cc2)CC1,inactive
14,CCN(CC)CCn1c2ccc(Cl)cc2c2nc(C)sc21,-7.92 (active)
15,CCc1ccc(/C=N/NC(=O)c2ccc(OC3CCCC3)cc2)s1,inactive
16,Cn1c(=O)n(C)c2cc(S(=O)(=O)Nc3ccc(F)cc3)ccc21,inactive
17,CCN1CCN(c2ccc([N+](=O)[O-])cc2C(=O)c2ccc(Cl)cc2)CC1,-6.09 (active)
18,Cc1ccc(NC(=S)N(CCN2CCCCC2)Cc2ccco2)cc1C,inactive
19,OCCN1CCN(c2nnc(-c3ccccc3)c3ccccc23)CC1,inactive
20,CC(=O)NS(=O)(=O)c1ccc(N/C(N)=N/c2nc(C)cc(C)n2)cc1,inactive
21,O=S(=O)(Cc1ccccc1)c1nc2ccccc2n1Cc1ccccn1,inactive
22,CCOCCCNc1nc(-c2ccccc2)nc2ccccc12,inactive
23,O=C(NCCc1ccccc1Cl)C1CCC(=O)N(CCCc2ccccc2)C1 (stereo unspecified),inactive
24,Cc1ccc2c(c1)N(CC(=O)N1CCC(O)CC1)C(=O)CO2,inactive
25,CCN(Cc1ccncc1)C(=O)c1cccc(S(=O)(=O)N2CCOCC2)c1,inactive
26,O=C(CN1CCOC1=O)N1CCCC(Nc2ccc(F)c(F)c2)C1 (stereo unspecified),inactive

row,Structure (SMILES),B-score
1,CCN1CCC2(CCN(Cc3cn[nH]c3-c3ccc(OC)c(F)c3)C2)C1 (stereo unspecified),inactive
2,Cc1ccc(S(=O)(=O)N2CCN(C(=O)c3ccc(-n4cncn4)c([N+](=O)[O-])c3)CC2)cc1,inactive
3,COc1ccc(-c2ccc3nnc(SCC(=O)Nc4ccc(NC(C)=O)cc4)n3n2)cc1,inactive
4,Cc1ccccc1N1CCN(S(=O)(=O)c2ccc3ccccc3c2)CC1,inactive
5,COCCNc1ccc(-c2n[nH]c(=O)c3ccccc23)cc1[N+](=O)[O-],inactive
6,CCCCc1nc(NCc2ccccc2)c(C#N)c2c1CCCC2,inactive
7,CCOc1ccc(N2CC(C(=O)NCc3ccccn3)CC2=O)cc1 (stereo unspecified),inactive
8,O=C(c1ccccc1F)N(Cc1ccccc1)Cc1ccccc1,inactive
9,O=C(NCCCN1CCCCC1)C1CCCN(c2ncnc3c2nc2n3CCCCC2)C1 (stereo unspecified),inactive
10,CCc1ccccc1NC(=O)CN(c1ccc(OC)cc1OC)S(=O)(=O)c1ccccc1[N+](=O)[O-],inactive
11,CC(=O)c1ccc(N2Cc3ccccc3C2)cc1,inactive
12,CCCCOc1ccc(NC(=O)[C@@H]2CCCN2C(=O)C2CCN(S(=O)(=O)c3ccc(C)cc3)CC2)cc1,inactive
13,CC(Sc1nnc(CNC(=O)c2ccccc2F)n1C)C(=O)Nc1nccs1 (stereo unspecified),inactive
14,CCOC(=O)c1sc2nc(CSc3ccccc3)[nH]c(=O)c2c1C,inactive
15,CN(C)/C=C/C(=O)c1cnc2sccn2c1=O,inactive
16,Cc1ccccc1OCC(=O)N(Cc1cccc(F)c1)C1CCS(=O)(=O)C1 (stereo unspecified),inactive
17,COCC(C)NCc1cc(Br)ccc1OC (stereo unspecified),inactive
18,COc1ccc(NC(=O)CSc2nnc(-c3ccccc3F)n2C2CC2)cc1S(N)(=O)=O,inactive
19,O=C(c1cnc(Cl)c(Cl)c1)N1CCN(S(=O)(=O)c2ccc(F)cc2)CC1,inactive
20,CCC(C)(C)c1ccc(OCC(=O)N(C)C)c(C(C)(C)CC)c1,inactive
21,CCOC(=O)C1=C(CN2CCc3ccccc32)NC(=O)NC1c1ccc(Cl)cc1 (stereo unspecified),inactive
22,COc1ccc(Cn2c(-c3ccc(Cl)cc3)c[n+]3ccccc23)cc1,-7.95 (active)
23,Cc1ccc(NC(=O)CCOc2ccccc2)cc1S(=O)(=O)Nc1ccccc1Cl,inactive
24,CCOC(=O)c1c(/N=C/c2cc(C)ccc2O)sc2c1CCC2,inactive
25,CC(C)c1ccc(NC2CCCN(C(=O)c3ccncc3)C2)cc1 (stereo unspecified),inactive
26,Cc1ccccc1N1C(=O)C2ON(c3ccccc3)C(c3ccncc3)C2C1=O (stereo unspecified),inactive

row,Structure (SMILES),B-score
1,CCN1CCN(C(C(=O)NC2CCCC2)c2cc3c(cc2[N+](=O)[O-])OCO3)CC1 (stereo unspecified),inactive
2,O=C(O)C(c1ccccc1)C1(O)CCCCC1 (stereo unspecified),inactive
3,CCOC(=O)c1cc(NC(=O)c2ccc(Cl)cc2)c(=O)oc1-c1ccccc1,inactive
4,Cc1cc2oc(=O)cc(CN3CCN(Cc4ccccc4)CC3)c2cc1C,inactive
5,CN(CC(=O)Nc1ccccc1[N+](=O)[O-])Cc1ccc(Br)cc1,-5.44 (active)
6,CCCC(=O)Nc1ccc(C(=O)NCCCn2ccnc2)cc1,-6.02 (active)
7,Nc1ccc(C(=O)N2CCN(S(=O)(=O)c3ccc(Cl)cc3)CC2)cc1[N+](=O)[O-],-5.95 (active)
8,COc1ccc(S(=O)(=O)NNC(=O)Nc2ccc(C)cc2)c(OC)c1,inactive
9,CC(C)C(=O)N1c2ccccc2NC2=C(C(=O)CCC2)C1c1ccc(N(C)C)cc1 (stereo unspecified),inactive
10,CC(=O)Nc1ccc(NC(=O)CN2CCCC(C)C2)c(Cl)c1 (stereo unspecified),-5.66 (active)
11,CN(C)C(CNC(=O)c1cccc(S(=O)(=O)Nc2ccc(Br)cc2)c1)c1ccco1 (stereo unspecified),inactive
12,CCc1c(O)nc(SCC(=O)Nc2ccccc2)n(C(C)CC)c1=O (stereo unspecified),inactive
13,Cn1c(/C(C#N)=C2/CCCCCN2)nc2ccccc21,-6.04 (active)
14,Cn1c(=NC(=O)c2ccco2)sc2cccc(F)c21,inactive
15,O=C(NCc1ccncc1)NC12CC3CC(CC(C3)C1)C2,inactive
16,O=C(NCCc1c[nH]c2ccccc12)C1CCN(Cc2ccc(Br)cc2)CC1,-5.11 (active)
17,O=C1N(c2ccc(Cl)cc2)C(c2ccc(Cl)cc2)N2CCCN12 (stereo unspecified),inactive
18,COC(=O)Cn1c2ccc(C)cc2c2nc(C)sc21,inactive
19,Cc1cc(Cl)ccc1C(=O)C1CCCN(C(=O)c2nonc2C)C1 (stereo unspecified),inactive
20,CCOC(=O)N1CCN(C(=S)Nc2ccc(C)cc2C)CC1,inactive
21,COCc1ccc(C(=O)N2CCc3c([nH]c4ccccc34)C2c2ccccn2)s1 (stereo unspecified),inactive
22,O=C(CSc1nnc(SCc2ccc(Cl)cc2)s1)N/N=C/c1ccccc1Cl,inactive
23,O=C1CN(C(=O)c2ccccc2F)C(c2ccc(F)cc2)c2cc(F)ccc2N1 (stereo unspecified),-5.3 (active)
24,COC(=O)c1ccc(OC(=O)c2cnccn2)cc1,inactive
25,COc1ccccc1OCCNCC(O)COc1cccc2[nH]c3ccccc3c12 (stereo unspecified),-7.01 (active)
26,CC1CCCN(CC(=O)Nc2cc(Cl)ccc2Oc2ccccc2)C1 (stereo unspecified),inactive

row,Structure (SMILES),B-score
1,O=C(NCCN1CCOCC1)c1ccc2c(c1)N(Cc1ccc(Cl)cc1)CCS2,inactive
2,Cc1nc(C(=O)NCc2ccccc2)sc1C1(C)CC(c2cccnc2)=NO1 (stereo unspecified),-5.44 (active)
3,CC(=O)NC(C)c1nc2ccccc2n1Cc1ccccc1F (stereo unspecified),inactive
4,Cc1cc(C)c2nc3nc(C)cc(C)c3c(N)c2c1,-5.04 (active)
5,CCCOc1ccc(C2c3c(oc4cc(C)c(C)cc4c3=O)C(=O)N2CCCN2CCOCC2)cc1 (stereo unspecified),inactive
6,CCC(C(=O)OCCN(CC)CC)c1ccccc1 (stereo unspecified),inactive
7,CCOC(=O)c1cc2c(n(-c3ccc(C)cc3)c1=O)CCCC2=O,inactive
8,CCOc1ccccc1N1CCN(C(=O)c2ccc3[nH]c(C)c(C)c3c2)CC1,inactive
9,Cc1ccc(NC(=S)N(CCCN2CCCC2)Cc2cccn2Cc2ccc(Cl)cc2)cc1,-5.03 (active)
10,CC1CC(C)CN(CC(=O)N2c3ccccc3CCc3ccccc32)C1 (stereo unspecified),inactive
11,O=C1c2ccccc2C(=O)c2c1cccc2N1CCN(CCO)CC1,-11.5 (active)
12,Cc1ccccc1NC(=O)CNc1ccccc1N1CCCCC1,-6.42 (active)
13,CC(C)(C)c1ccc(C(=O)NCc2nnc(SCC(=O)N3CCCc4ccccc43)n2-c2ccccc2)cc1,inactive
14,CCCCc1nc(NCCN)c(C#N)c2c1CSC(C)(C)C2,-5.09 (active)
15,COCC(=O)Nc1cc(C(=O)OC)cc(C(=O)OC)c1,inactive
16,COc1ccccc1N1CC(C(=O)Nc2nnc(SCC(=O)NC(C)C)s2)CC1=O (stereo unspecified),inactive
17,CCCCc1cc2c(s1)CCCC/C2=N/O,inactive
18,CCc1ccc(NC(=O)Cn2nc(C)c([N+](=O)[O-])c2C)cc1,inactive
19,COc1ccc2c(c1)C=CC1(O2)N(CCO)c2ccccc2C1(C)C (stereo unspecified),inactive
20,COc1ccc(Br)cc1/C=N/n1c(C)nnc1C,-5.36 (active)
21,O=C(CSc1cccc[n+]1[O-])c1ccc(Cl)cc1,inactive
22,CSCCC(NC(=O)c1cc([N+](=O)[O-])cc([N+](=O)[O-])c1)c1nc2ccccc2[nH]1 (stereo unspecified),inactive
23,COCCOC(=O)c1sc(=S)n(CCOC)c1N,inactive
